Test results from PubChem BioAssay (NCATS).
Records with an inconclusive call do not appear. The source made the active and inactive calls. Unless noted, calls follow the shape of the dose curve; as a rule, active = well fitted curve in either direction with a large enough effect (not every such curve was filed as active); inconclusive = small, poorly fitted or top-dose-only effect, or another doubt; inactive = flat fitted curve, though single readings scatter.

Key:
[1] = system: HIV-1 nucleocapsid protein NCp7 (binding to TG oligonucleotide); assay: HIV Nucleocapsid (AID 346; call rule not given here;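 also: potency is read from the fitted curve at half-maximal effect; potency is for inhibitors that block NC binding and lower polarization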); details: HIV-1 NC / fluorescein-TGTGTGTG probe, fluorescence polarization
Procedure, shortened: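 Fluorescence polarization readout: labelled TG4xF oligo (10 nM) with 100 nM nucleocapsid protein, high-salt (250mM NaCl) Hepes pH 7.5 buffer containing zinc and fresh reducing agents. Compounds added by pin tool; incubation 1 hr, room temperature.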

[2] = biological target: Lysosomal acid glucosylceramidase (Homo sapiens) (UniProt P04062); assay: Glucocerebrosidase-p2 (AID 348; in the data active = potency below about 10 µM; also: potency is read from the fitted curve at half-maximal effect); details: purified GBA, blue fluorogenic substrate, 40 min
Procedure, shortened: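 Compounds titrated from 0.6 nM upwards against 0.2 nM enzyme in pH 5.9 citric acid/KH2PO4, taurocholate, tween-20; blue fluorogenic substrate 80 uM, 40 min room temperature, stopped and read Ex 365/Em 440 for AC50.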

[3] = AP1 Signaling Pathway (AID 357); also: % is scaled to controls: 0 for no effect and ±100 for the full control effect
Procedure, shortened: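 ME-180 cells with beta-lactamase reporter under AP-1 response element, stimulated with EC50 EGF; compounds tested in titration series, 5 h at 37 °C. CCF4 substrate added 2.5 h at room temperature; 460/530 nm emission ratio gave %activity and AC50.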

[4] = NFAT Signaling Pathway (AID 444); details: Jurkat NFAT-bla M1, carbachol, beta-lactamase ratio, 5 h; at 7.69 µM (top of the series);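 also: carbachol stimulus at about its EC50 of 1 µM final; % is scaled to controls: 0 for no effect and ±100 for the full control effect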
Procedure, shortened: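 Read-out: CCF4 FRET ratio (460 nm/530 nm) after 1 h RT dye loading, used for %activity and AC50 from titration series. Cells: Jurkat NFAT-β-lactamase/M1 line, treated with compound plus 1 uM carbachol for 5 h, 37 °C.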

[5] = Stat Signaling Pathway (AID 446);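 also: ME-180 cervical cancer cells given 40 pM IL-6 alongside compound; SIE-controlled beta-lactamase reporter measured as 460/530 nm FRET emission ratio; % is scaled to controls: 0 for no effect and ±100 for the full control effect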
Procedure, shortened: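 Reporter line: ME-180 cervical carcinoma, SIE-beta-lactamase. Treatment: compound with 40 pM IL-6, 5 hrs, 37 C, in low-serum OPTI-MEM with 10 mM HEPES pH 7.3. Detection: 460/530 nm fluorescence.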

[6] = biological target: Glucocorticoid receptor (Homo sapiens) (UniProt P04150); assay: GR-EFC Redistribution (AID 451; calls by dose curve; also: potency is read from the fitted curve at half-maximal effect); details: CHO-K1 GR-EFC translocation, beta-gal luminescence, 2 h
Procedure, shortened: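 Translocation of GR-ED fusion to nuclear EA restores b-gal, read by luminescence after 1 h room-temperature detection. Engineered CHO-K1 biosensor cells, 1,000/well, exposed 2 h at 37 C to titrations up to 46 uM final.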

[7] = biological target: Mitogen-activated protein kinase 10 (Mus musculus) (UniProt Q61831); assay: JNK3 AlphaScreen Assay (AID 530);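 also: kinase came from lysate of stimulated human HepG2 cells; signal reports phosphorylation of biotinylated GST-cJun 1-79 at Ser73 with 10 µM ATP; % is scaled to controls: 0 for no effect and ±100 for the full control effect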
Procedure, shortened: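 Room-temperature AlphaScreen kinase assay; pre-activated HepG2 lysate as JNK3 source, biotin-GST-cJun(1-79) substrate, 10 uM ATP, compound 15 min preincubation.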

[8] = biological target: 3',5'-cyclic-AMP phosphodiesterase 4B (Homo sapiens) (UniProt Q07343); assay: qHTS Assay for Inhibitors of PDE-IV (AID 607; active = well fitted activation curve with a large enough effect in the main read-out, with a control signal flat, not every such curve was filed as active; also: % of control where 0% means no effect)
Procedure, shortened: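 Cell-based read-out of cAMP via a modified cyclic nucleotide-gated channel and membrane potential dye (535/590 nm) in HEK293 cells expressing PDE4 endogenously. Compounds tested up to 22.9 uM final; 100 uM RO 20-1724 reference.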

[9] = qHTS Assay for Lipid Storage Modulators (AID 1519; calls by dose curve); details: Drosophila S3 cells, BODIPY lipid droplet/cell ratio, laser cytometry, cells loaded with oleic acid; for activity change, negative = inhibition: at 57.5 µM (top of the series)
Procedure, shortened: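 Cells seeded at 5,000 per well were treated with compounds over a concentration series and loaded with oleic acid (400 uM, as added). Lipid droplet fluorescence (488 nm excitation, 500-530 nm channel) was read by laser-scanning cytometry and normalized to 20 uM Triacsin C.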

[10] = Primary qHTS for small molecule stabilizers of the endoplasmic reticulum resident proteome: Secreted ER Calcium Modulated Protein (SERCaMP) assay (AID 1508630; active = well fitted curve in the direction sought with a large enough effect; an effect the other way counts as inactive or inconclusive; also: % is scaled to controls: 0 for no effect and ±100 for the full control effect)
Procedure, shortened: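 GLuc-SERCaMP-expressing SH-SY5Y cells, pretreated 16 h with compound, are challenged with thapsigargin to empty ER calcium stores; after 4 h, coelenterazine is added directly to the medium and luminescence is imaged.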

[11] = biological target: Cytochrome P450 1A2 (Homo sapiens) (UniProt P05177); assay: p450-cyp1a2 (AID 410; calls by dose curve; also: potency is read from the fitted curve at half-maximal effect;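 as to activity change, negative = inhibition: -100% = full effect of reference inhibitor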)
Procedure, shortened: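 Inhibition was calculated relative to 57 uM furafylline (full inhibition). The reaction used human CYP1A2 at 20nM with Luciferin-ME at its Km, 100uM, driven by an NADPH-regenerating system for 60 min at room temperature.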

[12] = biological target: Glucocorticoid receptor (Homo sapiens) (UniProt P04150); assay: GR-GFP Redistribution (AID 450;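 active = compounds whose dose series gives a full or clear partial fitted curve of increased nuclear translocation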; also: potency is read from the fitted curve at half-maximal effect); details: U2OS GR-GFP nuclear translocation, laser cytometry, 2 h
[13] = biological target: Dual specificity protein kinase CLK4 (Homo sapiens) (UniProt Q9HAZ1); assay: qHTS Assay for Inhibitors of CDC-like Kinase 4 (Kinase-Glo Assay) (AID 1770; active = well fitted curve in the direction sought with a large enough effect; an effect the other way counts as inactive or inconclusive; also: % is scaled to controls: 0 for no effect and ±100 for the full control effect; nearly all actives have a fitted effect of over 65% in size)
Procedure, shortened: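 Readout: Kinase-Glo luminescence from ATP left after a 4.5 h room-temperature reaction of 25 nM Clk4 with 100 uM RS peptide and 1 uM ATP (final). Buffer: 25 mM Tris pH 7.5, 10 mM MgCl2.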

[14] = biological target: Dual specificity protein kinase CLK4 (Homo sapiens) (UniProt Q9HAZ1); assay: qHTS Assay for Inhibitors of CDC-like Kinase 4 (ADP-Glo Assay) (AID 1771; active = well fitted curve in the direction sought with a large enough effect; an effect the other way counts as inactive or inconclusive; also: % is scaled to controls: 0 for no effect and ±100 for the full control effect; nearly all actives have a fitted effect of over 70% in size)
Procedure, shortened: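 Kinase reaction: Clk4 at 25 nM, RS repeat peptide substrate at 100 uM, ATP at 1 uM, 1 hr, room temperature. Product ADP detected as luciferase signal via ADP-Glo.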

[15] = biological target: Dual specificity protein kinase CLK4 (Homo sapiens) (UniProt Q9HAZ1); assay: qHTS Assay for Inhibitors of CDC-like Kinase 4 (ADP-FP Assay) (AID 1795; active = well fitted curve in the direction sought with a large enough effect; an effect the other way counts as inactive or inconclusive;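 also: recombinant human CLK4 phosphorylating RS repeat peptide at 1 µM ATP; % is scaled to controls: 0 for no effect and ±100 for the full control effect; nearly all actives have a fitted effect of over 60% in size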)
Procedure, shortened: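 FP readout: Orange Transcreener ADP2 tracer (4 nM) plus ADP antibody, read after 30 min at room temperature. Kinase step: 6.25 nM Clk4, 100 uM RS peptide, 1 uM ATP, pH 7.5, 1 h.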

[16] = measured here: cell count channel max response
[17] = measured here: lipid channel max response

Sequence of Lysosomal acid glucosylceramidase (Homo sapiens) (P04062 whole entry, looked up): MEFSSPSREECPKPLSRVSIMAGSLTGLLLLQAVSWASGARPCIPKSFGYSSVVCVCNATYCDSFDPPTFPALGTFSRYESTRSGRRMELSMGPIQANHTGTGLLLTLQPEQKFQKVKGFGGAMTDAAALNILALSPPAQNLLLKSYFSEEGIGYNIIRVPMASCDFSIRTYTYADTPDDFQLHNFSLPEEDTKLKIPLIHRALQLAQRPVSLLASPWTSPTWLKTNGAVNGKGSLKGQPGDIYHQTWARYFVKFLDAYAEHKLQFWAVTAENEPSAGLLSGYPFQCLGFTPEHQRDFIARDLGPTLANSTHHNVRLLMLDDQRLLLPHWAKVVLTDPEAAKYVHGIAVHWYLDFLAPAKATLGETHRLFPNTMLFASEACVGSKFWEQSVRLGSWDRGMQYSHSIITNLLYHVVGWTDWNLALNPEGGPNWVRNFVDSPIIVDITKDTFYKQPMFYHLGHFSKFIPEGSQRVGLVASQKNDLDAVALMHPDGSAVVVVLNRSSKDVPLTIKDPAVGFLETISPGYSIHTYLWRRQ
Sequence of Glucocorticoid receptor (Homo sapiens) (P04150 whole entry, looked up, the tested form may be a part): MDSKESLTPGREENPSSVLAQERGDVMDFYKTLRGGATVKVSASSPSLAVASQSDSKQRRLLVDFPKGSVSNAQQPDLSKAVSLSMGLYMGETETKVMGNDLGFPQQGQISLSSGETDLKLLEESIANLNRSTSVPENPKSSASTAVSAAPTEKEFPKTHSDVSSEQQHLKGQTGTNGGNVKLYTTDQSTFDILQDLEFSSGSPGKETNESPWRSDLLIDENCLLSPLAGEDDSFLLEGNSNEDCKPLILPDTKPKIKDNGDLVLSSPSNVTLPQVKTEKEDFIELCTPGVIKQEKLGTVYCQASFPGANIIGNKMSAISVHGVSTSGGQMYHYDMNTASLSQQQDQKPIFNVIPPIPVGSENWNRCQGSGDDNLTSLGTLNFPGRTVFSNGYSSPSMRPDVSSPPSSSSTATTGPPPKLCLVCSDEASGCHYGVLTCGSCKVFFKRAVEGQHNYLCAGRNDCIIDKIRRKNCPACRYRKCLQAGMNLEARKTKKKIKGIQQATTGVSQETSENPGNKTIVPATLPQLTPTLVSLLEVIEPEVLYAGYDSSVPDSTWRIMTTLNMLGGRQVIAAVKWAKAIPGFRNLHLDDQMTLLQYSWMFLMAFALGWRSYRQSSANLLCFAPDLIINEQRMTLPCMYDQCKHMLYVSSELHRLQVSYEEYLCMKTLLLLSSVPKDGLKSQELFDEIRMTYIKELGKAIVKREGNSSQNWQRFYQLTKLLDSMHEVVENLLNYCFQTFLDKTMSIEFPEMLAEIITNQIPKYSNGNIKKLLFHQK
Sequence of 3',5'-cyclic-AMP phosphodiesterase 4B (Homo sapiens) (Q07343 whole entry, looked up): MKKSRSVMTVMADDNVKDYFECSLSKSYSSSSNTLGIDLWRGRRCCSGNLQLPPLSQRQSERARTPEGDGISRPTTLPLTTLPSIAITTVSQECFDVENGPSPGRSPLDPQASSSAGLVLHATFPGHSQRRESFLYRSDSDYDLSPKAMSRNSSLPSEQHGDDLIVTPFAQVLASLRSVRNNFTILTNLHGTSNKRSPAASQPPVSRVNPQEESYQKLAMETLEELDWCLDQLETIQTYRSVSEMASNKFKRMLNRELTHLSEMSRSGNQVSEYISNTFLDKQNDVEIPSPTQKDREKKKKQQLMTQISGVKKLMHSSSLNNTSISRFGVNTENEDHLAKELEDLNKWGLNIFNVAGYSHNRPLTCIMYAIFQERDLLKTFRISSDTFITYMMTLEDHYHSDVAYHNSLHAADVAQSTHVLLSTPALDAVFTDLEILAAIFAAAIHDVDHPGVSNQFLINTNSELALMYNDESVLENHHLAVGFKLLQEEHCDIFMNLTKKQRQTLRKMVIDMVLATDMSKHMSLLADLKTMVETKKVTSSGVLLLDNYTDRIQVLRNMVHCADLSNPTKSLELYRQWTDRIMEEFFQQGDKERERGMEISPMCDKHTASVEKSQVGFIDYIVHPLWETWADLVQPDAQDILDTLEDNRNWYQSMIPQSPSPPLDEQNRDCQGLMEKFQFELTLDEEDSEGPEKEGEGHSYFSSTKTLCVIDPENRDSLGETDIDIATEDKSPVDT
Sequence of Dual specificity protein kinase CLK4 (Homo sapiens) (Q9HAZ1 whole entry, looked up): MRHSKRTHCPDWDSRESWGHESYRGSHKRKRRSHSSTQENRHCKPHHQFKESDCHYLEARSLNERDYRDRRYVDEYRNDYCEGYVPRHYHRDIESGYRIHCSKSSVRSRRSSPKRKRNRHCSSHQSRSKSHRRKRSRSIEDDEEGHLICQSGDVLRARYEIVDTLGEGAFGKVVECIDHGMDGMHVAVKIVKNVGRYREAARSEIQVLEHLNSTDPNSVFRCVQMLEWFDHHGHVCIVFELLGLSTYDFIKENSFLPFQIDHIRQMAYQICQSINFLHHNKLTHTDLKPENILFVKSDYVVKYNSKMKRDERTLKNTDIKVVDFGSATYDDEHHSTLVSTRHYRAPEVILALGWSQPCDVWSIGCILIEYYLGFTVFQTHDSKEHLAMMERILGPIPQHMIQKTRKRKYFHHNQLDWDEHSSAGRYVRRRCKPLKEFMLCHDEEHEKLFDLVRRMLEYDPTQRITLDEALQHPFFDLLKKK
Sequence of Cytochrome P450 1A2 (Homo sapiens) (P05177 whole entry, looked up): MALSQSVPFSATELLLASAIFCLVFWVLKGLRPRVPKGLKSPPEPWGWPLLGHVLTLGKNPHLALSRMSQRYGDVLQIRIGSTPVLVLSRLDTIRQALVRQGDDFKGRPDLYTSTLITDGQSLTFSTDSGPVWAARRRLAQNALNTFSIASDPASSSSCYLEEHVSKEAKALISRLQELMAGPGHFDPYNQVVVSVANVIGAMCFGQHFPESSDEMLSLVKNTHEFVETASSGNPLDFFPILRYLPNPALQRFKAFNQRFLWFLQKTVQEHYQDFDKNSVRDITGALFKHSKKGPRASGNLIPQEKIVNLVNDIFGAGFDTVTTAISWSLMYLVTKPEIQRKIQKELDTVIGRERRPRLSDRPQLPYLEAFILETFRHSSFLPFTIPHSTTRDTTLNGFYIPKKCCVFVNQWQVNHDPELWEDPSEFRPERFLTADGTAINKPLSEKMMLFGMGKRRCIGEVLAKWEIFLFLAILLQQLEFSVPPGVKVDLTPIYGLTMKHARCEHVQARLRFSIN

For O=C(Nc1ccccc1)N1CC[C@@]2(CCCNC2)C1, the Potency [1] was > 20 µM (inactive), the Potency [2] was > 11.4 µM (inactive) and the outcome [3] was “inactive”. The activity change, negative = inhibition [4] was 19.4% (inactive), the outcome [5] was “inactive” and the Potency [6] was > 46 µM (inactive). The outcome [7] was “inactive”, the Potency [8] was “inactive” and the activity change, negative = inhibition [9] was -3.27% (inactive). The max response [9, 16] was 4.57%, the max response [9, 17] was 3% and the outcome [10] was “inactive”.
With CC(=O)O[C@@H]1C[C@@]2(C)C(c3ccoc3)C[C@H]3O[C@]32[C@]2(C)C(=O)C(O)=C3C(C)(C)C(=O)C=C[C@]3(C)C12 (stereo partly drawn) the outcome [10] was “inactive”.
In the case of O=C(CN1CCCCC1c1cccnc1)c1ccccc1 (stereo not drawn), the outcome [10] is reported as “inactive”.
With CN1CC[C@@]2(CCCN(C(=O)c3csnn3)C2)C1 the Potency [1] was > 20 µM (inactive), the Potency [2] was > 11.4 µM (inactive) and the outcome [3] was “inactive”. For the same compound, the Potency [11] was “inactive”, the activity change, negative = inhibition [4] was -23.3% (inactive) and the outcome [5] was “inactive”. The Potency [6] was > 46 µM (inactive), the outcome [7] was “inactive” and the Potency [8] was “inactive”. For the same compound, the activity change, negative = inhibition [9] was -3.58% (inactive), the max response [9, 16] was -13.7% and the max response [9, 17] was -16.8%. The outcome [10] was “inactive”.
In the case of c1ccc(N2CC3(CCNCC3)C2)nc1, the Potency [1] is reported as > 20 µM (inactive), the Potency [2] is reported as > 11.4 µM (inactive) and the outcome [3] is reported as “inactive”. For the same compound, the outcome [5] was “inactive”, the Potency [6] was > 46 µM (inactive) and the outcome [7] was “inactive”. For the same compound, the Potency [8] was “inactive”, the activity change, negative = inhibition [9] was -0.659% (inactive) and the max response [9, 16] was 12.4%. For the same compound, the max response [9, 17] was 14.7% and the outcome [10] was “inactive”.
With CN1CCN(c2ncc3ncc(=O)n(C)c3n2)CC1 the Potency [1] was > 20 µM (inactive), the Potency [2] was > 11.4 µM (inactive) and the outcome [3] was “inactive”. The Potency [11] was 12.6 µM (active), the activity change, negative = inhibition [4] was 11.5% (inactive) and the outcome [5] was “inactive”. The Potency [12] was > 9.22 µM (inactive), the Potency [6] was > 46 µM (inactive) and the outcome [7] was “inactive”. The Potency [8] was “inactive”, the activity change, negative = inhibition [9] was 3.09% (inactive) and the max response [9, 16] was -0.0774%. The max response [9, 17] was 1.21%, the outcome [13] was “inactive” and the outcome [14] was “inactive”. The outcome [15] was “inactive” and the outcome [10] was “inactive”.
For CS(=O)(=O)N1CCC2(CCCN(Cc3ccncc3)C2)CC1, the Potency [1] was > 20 µM (inactive), the Potency [2] was > 11.4 µM (inactive) and the outcome [3] was “inactive”. For the same compound, the outcome [5] was “inactive”, the Potency [6] was > 46 µM (inactive) and the outcome [7] was “inactive”. The Potency [8] was “inactive”, the activity change, negative = inhibition [9] was 6.09% (inactive) and the max response [9, 16] was 15.9%. For the same compound, the max response [9, 17] was 25.1% and the outcome [10] was “inactive”.
For O=C(c1ccncc1)N1CCC[C@@]2(CCN(Cc3nccs3)C2)C1, the Potency [1] was > 20 µM (inactive), the Potency [2] was > 11.4 µM (inactive) and the outcome [3] was “inactive”. For the same compound, the activity change, negative = inhibition [4] was 5.07% (inactive), the outcome [5] was “inactive” and the Potency [6] was > 46 µM (inactive). For the same compound, the outcome [7] was “inactive”, the Potency [8] was “inactive” and the activity change, negative = inhibition [9] was 3.49% (inactive). For the same compound, the max response [9, 16] was 8.75%, the max response [9, 17] was 15.4% and the outcome [10] was “inactive”.
